Shown are actives, neighbours in structure and some others; about 10% of the full set was active somewhere.
PNC inhibitor = blocks assembly of the perinucleolar compartment; PC3M PTB-GFP, PNC prevalence imaging, 16 h; active compounds read low; activity change (PNC), negative = inhibition, % at 10 µM; 140,000 tested, 3.1% active; AID 2417;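 active = readout at or below -70, meaning at least 70% loss of cells showing the perinucleolar compartment, a nuclear body marking cancer cells; inconclusive = readout between -30 and a set limit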;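 note: plate controls were DMSO wells for no effect and camptothecin positive control wells for full effect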
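PC3M cells stably expressing PTB-GFP, 750–1000 cells/well, treated 16 h at 37 °C with compound (23 nl of library stock), in duplicate. After paraformaldehyde fixation and Hoechst stain, imaged at 20x; PNC prevalence scored by image analysis.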
Lamin A splicing = LMNA splicing modulation; AID 1487; Potency, µM (doses to about 46.1 µM), for the others: at the top dose ratio change, negative = inhibition, hits mostly inhibitors; 200,000 tested, 0.01% active; HeLa LMNA splicing GFP/RFP minigene ratio, 48 h; active = well fitted inhibition curve with a large enough effect in the signal ratio, with a control signal flat, not every such curve was filed as active; inconclusive = small, poorly fitted or top-dose-only effect, or effect the other way, or a change in a side signal; the % refers to the signal ratio; note: potency is the fitted concentration of half-maximal effect
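S3 HeLa stable clones carrying a lamin A-EGFP splicing minigene plus DsRed2 were seeded at 600 cells/well in Opti-MEM with 2% FBS, pin-dosed and incubated 48 h at 37°C. Acumen cytometry (488 nm) gave the GFP/RFP total-intensity ratio.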
ALOX12 inhib = blocks human 12-lipoxygenase activity; P18054; purified 12-hLO, xylenol orange hydroperoxide absorbance; Potency, µM (series often up to 57.1 µM), for inactives: at the top dose activity change, negative = inhibition, hits mostly inhibitors; 150,000 tested, 0.12% active; AID 1452; active = well fitted inhibition curve with a large enough effect; inconclusive = small, poorly fitted or top-dose-only effect; note: potency is the fitted concentration of half-maximal effect; nearly all actives have a fitted effect of over 55% in size
Target sequence (P18054 whole entry, looked up): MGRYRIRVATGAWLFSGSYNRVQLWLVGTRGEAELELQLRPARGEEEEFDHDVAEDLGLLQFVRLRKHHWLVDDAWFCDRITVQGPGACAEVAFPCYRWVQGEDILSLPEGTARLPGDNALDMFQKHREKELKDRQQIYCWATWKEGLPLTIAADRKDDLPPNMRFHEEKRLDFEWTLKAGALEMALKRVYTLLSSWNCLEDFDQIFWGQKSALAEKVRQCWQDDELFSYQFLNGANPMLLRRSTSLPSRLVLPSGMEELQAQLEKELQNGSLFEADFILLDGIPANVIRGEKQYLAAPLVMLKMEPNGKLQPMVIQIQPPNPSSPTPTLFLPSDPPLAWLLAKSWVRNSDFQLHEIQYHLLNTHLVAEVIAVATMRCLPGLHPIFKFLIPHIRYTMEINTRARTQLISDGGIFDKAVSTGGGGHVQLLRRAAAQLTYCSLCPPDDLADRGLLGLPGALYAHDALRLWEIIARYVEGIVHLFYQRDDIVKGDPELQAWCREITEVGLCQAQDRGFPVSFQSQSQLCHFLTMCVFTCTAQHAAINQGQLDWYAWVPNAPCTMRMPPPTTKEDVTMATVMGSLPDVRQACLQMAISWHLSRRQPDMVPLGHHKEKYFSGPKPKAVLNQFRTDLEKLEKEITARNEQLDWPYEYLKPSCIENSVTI
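Lipoxygenase turnover measured by absorbance at 573 and 405 nm after Fe-XO development. Human 12hLO 150 nM, arachidonate 40 uM, pH 7.0 Hepes buffer with detergent; 15 min compound preincubation, 30 min reaction.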
HPGD inh = inhibitors of human 15-hydroxyprostaglandin dehydrogenase (HPGD); purified HPGD, NADH fluorescence kinetic, PGE2 substrate; 150,000 tested, 4.3% active; Potency, µM, for inactives: at the highest dose activity change, negative = inhibition, hits mostly inhibitors; note: potency is the fitted concentration of half-maximal effect
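NADH formation kinetics: reaction with 30 uM PGE2 and 1 mM NAD+ (final), 20 nM enzyme, Tris-HCl pH 8 with Tween 20, after 15 min compound preincubation at room temperature. Fluorescence change, last versus first of five reads.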
ALDH1A1 block = inhibitors of human aldehyde dehydrogenase 1A1; P00352; Purified ALDH1A1, NADH fluorescence, propionaldehyde substrate; Potency, µM (top dose mostly 75.3 µM), for inactives: top-dose activity, negative = inhibition, most hits filed as inhibitors; 220,000 tested, 7.3% active;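 note: potency is the fitted concentration of half-maximal effect; plate controls were no enzyme wells and a reference inhibitor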
Numbers without * were called inactive; u = inconclusive; x = no result given; [ ] = remark or other dose. Unless noted, calls come from the whole dose curve; as a rule, active = well fitted inhibition curve with a large enough effect (not every such curve was filed as active); inconclusive = small, poorly fitted or top-dose-only effect, or another doubt; inactive = no such curve, though single readings can be large or run the other way. Unless noted, % is set by controls: 0 for no effect and ±100 for the full control effect.

SMILES | PNC inhibitor | Lamin A splicing | ALOX12 inhib | HPGD inh | ALDH1A1 block
CC1CCCC(C)N1C(=O)COC(=O)c1cc(Br)ccc1Cl (stereo not drawn) | x | x | x | x | 20µM*
CC(C)Oc1ccc(CNC(=O)CN2C(=O)c3cccnc3Oc3ccc(Cl)cc32)cc1 | x | -14%[46 µM] | x | x | x
Cc1ccc(-n2nc(C)c3c(C(=O)NCCc4ccc(S(N)(=O)=O)cc4)cc(C)nc32)cc1 | x | -4%[46 µM] | x | x | x
CCOC(=O)NC(NC(=O)OCC)C(=O)c1ccccc1 | u | 6% | 2% | -8% | 12%
Cc1ccc(N2CCN(C(=O)c3c(C)oc4ncnc(N5CCCCC5)c34)CC2)c(C)c1 | x | -19%[46 µM] | x | x | x
C[C@]12CC[C@H]3c4ccc(O)cc4CC[C@@H]3[C@H]1CC[C@@H]2OP(=O)(O)O | x | u | -2%[11.4 µM] | -3% | -3%[13.5 µM]
O=C(O)C1C(c2ccccc2)C(C(=O)Oc2ccccc2)C1c1ccccc1 (stereo not drawn) | u | 11% | -1% | -5% | 16µM*
Cc1ccc(-c2cc(C(=O)N/N=C/c3c(C)nn(-c4ccccc4)c3C)[nH]n2)cc1 | -92* | u | 9% | u | 2%
Cc1nn(CC(=O)Nc2nnc(CC(=O)N3CCCC3)s2)c(=O)c2ccccc12 | u | 8% | 1% | x | 2%
CCOC(=O)CSc1nc2nc(C)cc(C)n2n1 | 28 | -10% | -5% | -5% | -2%
Cc1nn(-c2ccc(N3CCCC3)nn2)c(C)c1CCC(=O)NCc1ccc(F)cc1 | x | 10%[46 µM] | x | x | x
O=C(CCCSc1nc(-c2ccco2)cc(C(F)(F)F)n1)NCc1cccs1 | u | u | -11% | 18µM* | u
CCOc1ccc(C(Nc2cccnc2)c2cc(Cl)c3cccnc3c2O)cc1 (stereo not drawn) | x | x | x | x | 1.3µM*
CCn1c(CSc2ncccn2)nnc1SCC(=O)N1CCc2ccccc21 | u | u | -2% | -14% | 20µM*
Cc1nc(N2CCCC2)c2c(C(=O)N3CCN(c4cccc(Cl)c4)CC3)c(C)oc2n1 | x | -5%[46 µM] | x | x | x
COc1cc(/C=N/NC(=O)c2cc(-c3ccccc3)n[nH]2)cc(OC)c1OC | x | x | -5% | u | u
O=C(CCc1nnc(CCCCc2ccccc2)o1)NCCN1CCOC1=O | x | u | x | x | 0.11µM*
CCOC(=O)N1CCN(C(=O)COc2cccc3c2CCN(Cc2ccccc2C)C3=O)CC1 | u | u | 2% | 1% | 25µM*
O=C(CSC1=NC(=O)C(c2ccccc2)C(=O)N1)Nc1cccc(Cl)c1 (stereo not drawn) | u | 7% | -5% | 0% | -9%
O=C(C[n+]1ccc(-c2cc(C(=O)Nc3cccc(C(F)(F)F)c3)c3ccccc3n2)cc1)c1cccc([N+](=O)[O-])c1 | x | 5%[46 µM] | x | x | -4%
CCn1cc(Br)c(C(=O)Nc2ccc(Cl)cc2Cl)n1 | -113* | 11% | -5% | -6% | 2%
Cc1cccc(OCC(=O)N/N=C\c2cc3c(cc2[N+](=O)[O-])OCO3)c1C | 50 | 0% | -10% | -5% | 7.9µM*
O=C(NCc1ccccc1)C1=C[C@@H](c2ccc(Br)cc2)C[C@@H](OCCCCO)O1 | x | x | x | x | 25µM*
Cc1ccc(C(=O)CNc2cccc(Cl)c2)cc1 | 26 | -3% | -15% | -9% | 22µM*
C[C@@]12CCC(=O)C[C@@H]1CC(=O)[C@H]1[C@H]3CCC[C@]3(C)C(=O)C[C@@H]12 (tested in a mixture with another compound) | x | u | -2%[25.6 µM] | 0% | 19%[20.9 µM]
SMILES | PNC inhibitor | Lamin A splicing | ALOX12 inhib | HPGD inh | ALDH1A1 block
c1ccc(OCc2nn3c(-c4ccncc4)nnc3s2)cc1 | -7 | 8% | -5% | -28% | 8%
N#C/C(=C\c1ccc(F)c(F)c1)C(=O)NC1CCCCC1 | u | -11% | -2% | 0% | 11%
COC(=O)c1ccc(NC(=S)NC(=O)c2c(Cl)cnn2C)cc1 | 61 | -1% | 2% | -48% | 2%
COc1ccc(N(C2=NCCCS2)S(=O)(=O)c2ccc(C(C)(C)C)cc2)cc1 | x | -10%[46 µM] | x | x | 0.79µM*
COc1cc2c(cc1OC)-c1c(oc3cc(O)cc(O)c3c1=O)CO2 | x | x | -5% | -16% | -4%
CC(=O)c1cccc(NC(=S)NC(=O)CC(C)(C)C)c1 | 14 | 12% | -4% | 16µM* | -4%
Cc1ccc(-c2nnc3n2CCCCC3)cc1 | -24 | -5% | -2% | 5µM* | -10%
Cc1ccc(N(CC(=O)Nc2cccc(C)c2)S(=O)(=O)c2cccc3nonc23)cc1 | u | u | -16% | x | 7.1µM*
COc1cccc2c1OC(=O)CC2c1ccc(C)cc1 (stereo not drawn) | x | x | -17%[0.00818 µM] | u | -4%[120 µM]
O=C(Cn1nnc(-c2ccccc2-n2cnnn2)n1)N1CCCCC1 | 14 | -4% | 0% | -9% | -8%
Cc1ccc(NC(=O)Cn2ccn(-c3ccccc3)c(=O)c2=O)cc1 | x | -25%[46 µM] | x | x | x
CC(=O)O[C@]1(C)N=NC2(CCCCC2)O1 | x | x | -3%[11.4 µM] | -3% | -1%[13.5 µM]
Cc1ccc(C(=O)NNC(=S)Nc2cccc(Cl)c2Cl)cc1[N+](=O)[O-] | 28 | u | -12% | 11µM* | 2.8µM*
O=S(=O)(c1ccccc1)N1CN2CN(C1)CN(S(=O)(=O)c1ccccc1)C2 | x | x | 5%[11.4 µM] | -5% | -2%[13.5 µM]
COc1ccc(CCNC(=O)CSc2nc3[nH]ncc3c(=O)n2-c2ccc(C)c(Cl)c2)cc1OC | x | x | x | x | 7.9µM*
CCCCC(CC)CNC(=O)CCS(=O)(=O)c1cccc2nonc12 (stereo not drawn) | u | 0% | -1% | -7% | u
CCc1cccc(NC(=O)CSC2=Nc3ccccc3N=C(c3ccc(F)cc3)C2)c1 | x | -3%[46 µM] | x | x | x
Oc1ccc(CN2CCc3ccccc3C2)c2cccnc12 | -6 | u | u | -5% | -3%
CCCCC1=CC2=CC(=O)C(C)(OC(=O)c3ccc(Cl)nc3)C(=O)C2=CO1 (stereo not drawn) | x | x | -8% | -4% | 8%
CCN(CC)c1ccc(/C=N/NS(=O)(=O)c2cccc([N+](=O)[O-])c2)cc1 | -14 | -11% | -4% | -24% | 3.5µM*
CCCCOc1ccc(CNC(=O)c2cnc3sc(N4CCCC4)nn3c2=O)cc1 | x | -2%[46 µM] | x | x | x
c1ccc(Cn2nnnc2C(c2cccs2)N2CCCCCC2)cc1 (stereo not drawn) | 15 | 4% | -8% | 4% | 14µM*
Cc1cc2c(=O)n(Cc3ccco3)c(SCC(=O)NCc3ccco3)nc2s1 | -2 | -10% | -6% | -18% | 7.9µM*
c1cc2c3c(cccc3c1)NC1(CCCCCC1)N2 | 38 | 12% | 2% | u | 3.2µM*
CCCCNC(=S)N(C)/N=C/c1c(F)cccc1F | 42 | u | -3% | -8% | -7%
Cc1ccc(CSc2nc3c(c(=O)[nH]2)C(c2cccc(F)c2F)CC(=O)N3)cc1 (stereo not drawn) | x | 11%[46 µM] | x | x | x

Compound activity deposited in PubChem by National Center for Advancing Translational Sciences (NCATS).
